The source of these data is PubChem BioAssay.

For one test, the target named is Albumin (Bos taurus) (UniProt P02769). The experiment in a line: bovine serum albumin binders on microarray, profiling panel, artefact control for SMM control protein annotation, biochemical, small-molecule microarray, Alexa647 label, 635/667 nm fluorescence (AID 1118).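 Note: score merges 667 nm emission intensity and signal-to-noise per printed compound spot.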 As to conditions: BSA-A647 binding, fluorescence 635 nm, higher = more signal.
Sequence of Albumin (Bos taurus) (P02769 whole entry, looked up): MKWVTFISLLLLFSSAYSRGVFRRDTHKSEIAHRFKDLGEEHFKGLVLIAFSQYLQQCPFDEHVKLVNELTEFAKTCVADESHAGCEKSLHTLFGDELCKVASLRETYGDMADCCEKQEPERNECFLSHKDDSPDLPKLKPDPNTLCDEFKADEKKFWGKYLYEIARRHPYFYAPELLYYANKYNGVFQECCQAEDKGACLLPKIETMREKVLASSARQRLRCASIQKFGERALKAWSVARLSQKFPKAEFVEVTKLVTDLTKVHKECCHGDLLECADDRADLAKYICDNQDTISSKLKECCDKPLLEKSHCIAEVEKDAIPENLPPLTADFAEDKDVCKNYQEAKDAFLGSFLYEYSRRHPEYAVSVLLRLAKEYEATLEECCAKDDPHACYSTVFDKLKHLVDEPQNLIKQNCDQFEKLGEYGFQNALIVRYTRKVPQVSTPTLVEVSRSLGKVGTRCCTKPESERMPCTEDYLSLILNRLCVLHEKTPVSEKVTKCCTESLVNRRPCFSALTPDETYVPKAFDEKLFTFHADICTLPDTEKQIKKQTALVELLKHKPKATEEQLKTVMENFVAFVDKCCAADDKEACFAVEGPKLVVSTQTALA
Test [1] is described as follows: small-molecule microarray binders of probe aXIP, primary screen, biochemical, NeuroSMM set, 635/667 nm fluorescence (AID 1119).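 Note: probe is the protein aXip251-270 applied at 1 µg/mL to compound-printed slides; binding of probe to printed compounds measured as 667 nm fluorescence plus signal to noise.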 As to conditions: higher = more signal, called active from +8 up or from −8 down.
Test [2] in a line: small-molecule binders of probe aNOTCH3, primary screen, biochemical, small-molecule microarray, 635/667 nm fluorescence (AID 1120).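 Note: probe is a biotin-tagged antibody raised against NOTCH3 rather than NOTCH3 protein; score merges spot fluorescence near 667 nm with spot signal to noise.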 Particulars: higher = more signal.
The nature of test [3]: small-molecule binders of probe aNOTCH2, primary screen, biochemical, small-molecule microarray, 635/667 nm fluorescence (AID 1121).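 Note: score merges feature fluorescence read at 667 nm with its signal to noise.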 Particulars: higher = more signal.
In test [4] the target is Carbonic anhydrase 2 (Homo sapiens) (UniProt P00918). Nature of the test: CAII small-molecule binders, profiling panel, biochemical, small-molecule microarray, Alexa647-labelled CAII (AID 1122). Particulars: CAII-A647 binding fluorescence, higher = more signal.
Test [5] in a line: COS7 lysate on small-molecule microarray, probe aHis, 635 nm (AID 1123).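 Note: z-score combines 667nm fluorescence intensity with signal-to-noise per printed compound spot.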 As to conditions: COS7 cell lysate, fluorescence, higher = more signal.
Test [6] can be described thus: compound binding in COS7 lysate, probe aLAP1, primary screen, cell lysate, small-molecule microarray (AID 1124).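 Note: lysate comes from COS7 cells expressing LAP1 and is applied at 0.3 µg/mL; score merges spot fluorescence near 667 nm with signal-to-noise over triplicate slides.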 As to conditions: probe aLAP1, fluorescence, higher = more signal.
The test system of the next test is Sam68 (KHDRBS1). The experiment in a line: Sam68 small-molecule binders, primary screen, biochemical, small-molecule microarray, 635 nm fluorescence (AID 1125).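 Note: score merges 667 nm channel intensity with signal to noise over triplicate slides.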 As to conditions: small-molecule microarray binding, higher = more signal.
Test [7] relates to Chordin-like protein 2 (CHRDL2). The experiment in a line: CHRDL2 small-molecule binders, primary screen, biochemical, small-molecule microarray, 635 nm fluorescence (AID 1126).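 Note: printed compound slides probed with Chrdl2 protein at 4 µg/mL for 1 h at 4 C; score merges 667 nm emission intensity with signal to noise over three replicate slides.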 As to conditions: small-molecule microarray binding, fluorescence 635 nm; higher = more signal.
The target in test [8] is Concanavalin-A (Canavalia ensiformis) (UniProt P02866). Nature of the test: ConA small-molecule binders, primary screen, artefact control for SMM control protein annotation, biochemical, small-molecule microarray, Alexa647 label, 635 nm (AID 1127).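 Note: z combines 667 nm emission intensity with signal-to-noise across three replicate slides.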 Particulars: ConA-A647 binding fluorescence, higher = more signal.
Sequence of Concanavalin-A (Canavalia ensiformis) (P02866 whole entry, looked up): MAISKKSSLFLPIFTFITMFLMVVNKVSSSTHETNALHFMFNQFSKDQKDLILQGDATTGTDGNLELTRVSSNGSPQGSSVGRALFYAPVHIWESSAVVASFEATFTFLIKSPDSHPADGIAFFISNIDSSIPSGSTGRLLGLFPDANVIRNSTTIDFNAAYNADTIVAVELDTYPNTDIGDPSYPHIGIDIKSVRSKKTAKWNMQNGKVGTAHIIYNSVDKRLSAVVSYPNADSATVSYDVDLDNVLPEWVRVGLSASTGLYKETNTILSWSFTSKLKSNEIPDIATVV
The nature of test [9]: anti-His antibody binders, primary screen, artefact control for SMM control protein annotation, biochemical, small-molecule microarray, 635 nm fluorescence (AID 1128).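 Note: score merges feature fluorescence with signal-to-noise for each printed compound spot.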 Particulars: anti-His Alexa647 antibody binding, higher = more signal.
Test [10] relates to Human papillomavirus type 1a E7 protein (residues 1-88). The experiment in a line: HPV1a E7 small-molecule binders, primary screen, biochemical, small-molecule microarray, residues 1-88, 635 nm (AID 1129). As to conditions: small-molecule microarray binding, fluorescence 635 nm; higher = more signal.
Test [11] addresses Focal adhesion kinase 1 (Homo sapiens) (UniProt Q05397). Nature of the test: small-molecule microarray binders of FAK, primary screen, biochemical, 635/667 nm fluorescence, BSA, DTT (AID 1130).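 Note: composite of spot emission at 667 nm and signal to noise over triplicate slides.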 Particulars: PTK2 binding, 635 nm fluorescence, higher = more signal.
Test [12] deals with Fibrinogen (Alexa647-labelled). Nature of the test: fibrinogen binders on compound microarrays, profiling panel, artefact control for SMM control-protein annotation, biochemical, small-molecule microarray, 635/667 nm fluorescence (AID 1131).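 Note: z-score merges 667 nm fluorescence with per-spot signal-to-noise over triplicate slides.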 As to conditions: fibrinogen-A647 binding fluorescence, higher = more signal.
The target of test [13] is Follistatin (Homo sapiens) (UniProt P19883). The experiment in a line: follistatin binders on small-molecule microarrays, primary screen, biochemical, small-molecule microarray, 635/667 nm fluorescence (AID 1132). Particulars: FST binding, 635 nm fluorescence, higher = more signal.
Sequence of Follistatin (Homo sapiens) (P19883 whole entry, looked up): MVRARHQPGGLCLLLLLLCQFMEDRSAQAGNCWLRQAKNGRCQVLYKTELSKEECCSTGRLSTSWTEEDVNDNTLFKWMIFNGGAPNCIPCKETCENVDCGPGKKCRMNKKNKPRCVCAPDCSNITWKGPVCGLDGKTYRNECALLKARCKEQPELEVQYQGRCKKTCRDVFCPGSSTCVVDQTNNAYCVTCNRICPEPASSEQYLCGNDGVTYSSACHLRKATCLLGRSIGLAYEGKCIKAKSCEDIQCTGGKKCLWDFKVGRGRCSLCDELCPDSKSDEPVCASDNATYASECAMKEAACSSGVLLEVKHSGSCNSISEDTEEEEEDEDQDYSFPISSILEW
Test [14] has as its target Fibroblast growth factor 2 (Homo sapiens) (UniProt P09038). Nature of the test: FGF2 binders on small-molecule microarrays, primary screen, biochemical, small-molecule microarray, 635/667 nm fluorescence (AID 1133). As to conditions: small-molecule microarray binding, FGF2, fluorescence 635/667; higher = more signal.
A short description of test [15]: mitochondrial membrane potential change in A549 cells, profiling panel, cell-based, JC-1 fluorescence, basal, 24 h, 100 nL (AID 1138).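 Note: A549 lung adenocarcinoma cells under basal conditions with no added stimulus; test concentration not given here.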 Particulars: higher = more signal.
A further test relates to Lefty1. Nature of the test: Lefty1 binders on small-molecule microarrays, primary screen, biochemical, small-molecule microarray, 635/667 nm fluorescence (AID 1139). As to conditions: small-molecule microarray binding, fluorescence 635/667; higher = more signal.
The subject of test [16] is wheat germ agglutinin (Triticum aestivum), Alexa647-labelled. Nature of the test: wheat germ agglutinin binders on compound microarrays, profiling panel, artefact control for SMM control-protein annotation, biochemical, small-molecule microarray, 635/667 nm fluorescence (AID 1140).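 Note: score merges 667 nm feature emission with signal to noise over triplicate slides.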 As to conditions: WGA-A647 binding, 635 nm fluorescence, higher = more signal.
In test [17] the target is Luciferin 4-monooxygenase (Photinus pyralis) (UniProt P08659). The experiment in a line: firefly luciferase enzyme inhibitors, primary screen, biochemical, luminescence, purified enzyme, 2006 set (AID 1141).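 Note: cell-free assay with purified firefly luciferase at 100 ng per well in PBS; test concentration not given here.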 Particulars: SteadyGlo luminescence, 30 min, higher = more signal, called active from +8 up or from −8 down.
Sequence of Luciferin 4-monooxygenase (Photinus pyralis) (P08659 whole entry, looked up): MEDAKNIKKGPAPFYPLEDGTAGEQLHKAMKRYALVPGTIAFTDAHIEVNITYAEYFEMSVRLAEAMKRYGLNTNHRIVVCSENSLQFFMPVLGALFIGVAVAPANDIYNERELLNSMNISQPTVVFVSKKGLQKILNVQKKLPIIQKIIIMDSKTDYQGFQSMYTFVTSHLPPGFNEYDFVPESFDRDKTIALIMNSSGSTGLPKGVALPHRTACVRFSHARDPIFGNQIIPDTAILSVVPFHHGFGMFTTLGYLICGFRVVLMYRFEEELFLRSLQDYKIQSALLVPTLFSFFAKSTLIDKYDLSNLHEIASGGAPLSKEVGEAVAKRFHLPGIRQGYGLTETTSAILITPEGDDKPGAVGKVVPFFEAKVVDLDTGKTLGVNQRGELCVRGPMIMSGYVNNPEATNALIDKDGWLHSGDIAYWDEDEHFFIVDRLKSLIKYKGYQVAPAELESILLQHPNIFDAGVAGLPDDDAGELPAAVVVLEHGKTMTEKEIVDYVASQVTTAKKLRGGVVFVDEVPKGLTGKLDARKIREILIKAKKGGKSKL

Active and inactive are the calls of the source.

Sequence of Fibroblast growth factor 2 (Homo sapiens) (P09038 whole entry, looked up): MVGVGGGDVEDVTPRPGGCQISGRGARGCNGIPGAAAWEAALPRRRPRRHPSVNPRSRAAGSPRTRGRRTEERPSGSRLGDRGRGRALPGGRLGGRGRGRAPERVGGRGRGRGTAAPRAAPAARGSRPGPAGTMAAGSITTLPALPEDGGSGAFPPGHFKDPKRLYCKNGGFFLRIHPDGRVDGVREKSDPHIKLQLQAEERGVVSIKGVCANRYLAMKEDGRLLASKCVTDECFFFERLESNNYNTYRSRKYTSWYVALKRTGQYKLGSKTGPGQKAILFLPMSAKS
Sequence of Focal adhesion kinase 1 (Homo sapiens) (Q05397 whole entry, looked up): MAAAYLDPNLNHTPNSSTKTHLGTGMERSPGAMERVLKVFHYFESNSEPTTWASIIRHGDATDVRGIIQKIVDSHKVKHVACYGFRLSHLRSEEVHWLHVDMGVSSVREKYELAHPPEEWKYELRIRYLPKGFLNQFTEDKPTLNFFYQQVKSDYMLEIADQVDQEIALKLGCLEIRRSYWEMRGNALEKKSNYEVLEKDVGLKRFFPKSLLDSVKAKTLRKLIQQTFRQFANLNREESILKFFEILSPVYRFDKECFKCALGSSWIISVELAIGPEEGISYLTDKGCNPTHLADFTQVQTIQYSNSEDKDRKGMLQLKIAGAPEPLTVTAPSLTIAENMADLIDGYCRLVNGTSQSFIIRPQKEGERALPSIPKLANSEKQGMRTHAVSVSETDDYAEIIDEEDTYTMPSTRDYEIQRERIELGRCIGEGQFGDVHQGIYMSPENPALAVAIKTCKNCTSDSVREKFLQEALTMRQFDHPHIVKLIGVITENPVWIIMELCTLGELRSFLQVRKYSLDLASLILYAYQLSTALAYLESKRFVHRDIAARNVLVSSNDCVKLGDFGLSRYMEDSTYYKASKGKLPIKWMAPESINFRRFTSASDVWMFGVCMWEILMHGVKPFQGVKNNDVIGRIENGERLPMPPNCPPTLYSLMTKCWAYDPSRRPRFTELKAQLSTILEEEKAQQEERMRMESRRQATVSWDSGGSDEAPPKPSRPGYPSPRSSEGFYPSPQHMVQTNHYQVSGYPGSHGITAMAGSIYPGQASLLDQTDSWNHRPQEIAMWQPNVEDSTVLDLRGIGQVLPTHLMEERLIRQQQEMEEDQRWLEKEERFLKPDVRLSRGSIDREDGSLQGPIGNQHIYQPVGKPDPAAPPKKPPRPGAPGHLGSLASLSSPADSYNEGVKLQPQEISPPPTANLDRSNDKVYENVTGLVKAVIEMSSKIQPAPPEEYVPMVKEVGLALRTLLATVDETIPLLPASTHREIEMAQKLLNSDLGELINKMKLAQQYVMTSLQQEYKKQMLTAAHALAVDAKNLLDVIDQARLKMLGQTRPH

`[N-]=[N+]=NCc1ccccc1C[C@]1(C(N)=O)N=C(c2ccc(OCCCO)cc2)O[C@H]1c1ccccc1`: the composite z-score is 0.96 with Albumin (Bos taurus); 0.073 in test [2]; -0.1 in test [3]; 0.82 in test [4]; 2.67 in test [5]; 0.525 in test [6]. In addition, the composite z-score in the test on Sam68 (KHDRBS1) was 0.976; in test [7] it was -1.03; in test [8], 0.533; in test [9], 0.409; in test [10], 1.21; in test [11], 0.196. The composite z-score in test [12] is 0.496; in test [13] it was 1.31; in test [14], -0.653; in the test on Lefty1, -0.625; in [16], 1.14. For the same compound, the composite Z-score in test [1] was -0.524 (inactive). The z-score in test [15] was 0.658; in [17], 0.856 (inactive).
Turning to `COC(=O)C1=CC(CCCO)=CC(C2CC2)N(C)C=C1C(=O)OC` (stereo not given), the composite z-score in the test with Albumin (Bos taurus) is 1.04; in [2], -0.0108; in test [3] it was -0.0668; in test [4], 0.97; in [5] it was 1.09; in [6], 0.687. For the same compound, the composite z-score with Sam68 (KHDRBS1) was 0.0065; in test [7], -0.761; in test [8] it was 0.0472; in test [9] it was -0.153; in test [10], -0.308; in test [11], 0.623. In addition, the composite z-score is -0.828 in [12]; -0.157 in test [13]; -0.539 in test [14]; -0.285 with Lefty1; 1.26 in test [16]. Also, in test [1], the composite Z-score is 0.856 (inactive). Besides, the z-score is 0.511 in [15] and 0.727 (inactive) in [17].
As to `CCOC(=O)C[C@H]1[C@H](OC(=O)c2ccccc2-c2ccccc2)[C@@H](NC(=O)c2ccc(-c3ccccc3)cc2)c2cc(OCCCO)ccc2N1C(=O)c1ccc2ccccc2n1`, the composite z-score with Albumin (Bos taurus) is 0.275; in [2], 0.0715; in test [3] it was -0.0441; in test [4], 0.131; in [5], 0.406; in [6], 0.272. In addition, the composite z-score in the test with Sam68 (KHDRBS1) was 1.06; in [7] it was 0.304; in test [8], 0.513; in test [9], 0.792; in test [10] it was 0.472; in test [11] it was -0.0377. The composite z-score in test [12] worked out at 0.456; in test [13], 0.57; in test [14] it was 0.496; in the test with Lefty1, 0.871; in [16] it was 0.181. The composite Z-score in test [1] was 0.367 (inactive). In addition, the z-score is 0.687 in test [15] and 0.555 (inactive) in [17].
Take `COC(=O)[C@@]1(Cc2ccccc2N=[N+]=[N-])N=C(c2ccc(OCCCO)cc2)O[C@H]1c1ccccc1N=[N+]=[N-]`: the composite z-score with Albumin (Bos taurus) is -0.908; in test [2], 0.149; in test [3] it was 0.0977; in test [4] it was 0.355; in [5], 1.44; in [6], 0.494. In addition, the composite z-score in the test with Sam68 (KHDRBS1) worked out at 0.996; in test [7], 0.456; in [8] it was 0.851; in test [9] it was 1.08; in test [10] it was 1.14; in test [11], 0.909. For the same compound, the composite z-score was 0.605 in [12]; 1.27 in test [13]; 0.933 in [14]; 0.119 with Lefty1; 0.767 in [16]. Moreover, the composite Z-score in test [1] was 0.332 (inactive). The z-score is 2.85 in [15] and -5.01 (inactive) in test [17].
Take `C[C@@H]1NC(=O)[C@@]23C(=O)N[C@@H](Cc4ccccc4)C2[C@H](C)[C@@]2(C)O[C@H]2C3/C=C/C/C=C\CNC(=O)[C@@H]2CCCN2C1=O` (stereo not given in full): the composite z-score is -0.397 in the test with Albumin (Bos taurus); -0.078 in [2]; -0.139 in [3]; 0.742 in [4]; -0.0175 in [5]; -0.11 in test [6]. Besides, the composite z-score is -1 in the test on Sam68 (KHDRBS1); 0.18 in test [7]; -0.327 in test [8]; 0.104 in test [9]; -0.715 in test [10]; -0.178 in test [11]. The composite z-score in test [12] is -1.12; in test [13], 0.148; in test [14], -0.197; with Lefty1, 0.0216; in test [16], -0.628. For the same compound, the composite Z-score in [1] is -0.433 (inactive). The z-score is 0.0238 in test [15] and 0.0545 (inactive) in test [17].
